# Measurements reported in the supplement of paper PMC6089552.
# The campaign covered roughly 3,200 compounds. About 300 (9.4%) showed activity. Many of the other results were omitted from the sample, so actives are more common in it than they were. A number with no mark means an inactive call.
# Test system: A673/TR/shEF
# Assay: cell viability (LOESS-normalised, relative to median of negative controls) (log2 ratio); higher = more viable cells (less compound effect), active = hit call of the paper (over 3 MAD below the median)
# Conditions: treatment time: 72 h
# In short: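 A673/TR/shEF Ewing sarcoma cells were plated at 1,500 per well in 384-well plates and cultured with or without doxycycline, added 24 h before compounds, to induce EWS-FLI1 shRNA knockdown. Library compounds at two or more concentrations, alongside DMSO controls, were applied for three days. Cell viability was measured by CellTiter-Glo luminescence on an Envision reader. Readings were LOESS-corrected per plate, divided by the median of negative controls and log2-transformed, and hits were wells lying at least three median absolute deviations from the median of all screened wells.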
# [1] = 0.25 µM, library screen: screen1, EWS-FLI1 expression: high (no doxycycline)
# [2] = 0.25 µM, library screen: screen1, EWS-FLI1 expression: low (doxycycline-induced shRNA knockdown)
# [3] = 2.5 µM, library screen: screen1, EWS-FLI1 expression: high (no doxycycline)
# [4] = 2.5 µM, library screen: screen1, EWS-FLI1 expression: low (doxycycline-induced shRNA knockdown)
# [5] = 0.103 µM, library screen: screen3, EWS-FLI1 expression: high (no doxycycline)
# [6] = 0.103 µM, library screen: screen3, EWS-FLI1 expression: low (doxycycline-induced shRNA knockdown)
# [7] = 0.308 µM, library screen: screen3, EWS-FLI1 expression: high (no doxycycline)
# [8] = 0.308 µM, library screen: screen3, EWS-FLI1 expression: low (doxycycline-induced shRNA knockdown)
# [9] = 0.926 µM, library screen: screen3, EWS-FLI1 expression: high (no doxycycline)
# [10] = 0.926 µM, library screen: screen3, EWS-FLI1 expression: low (doxycycline-induced shRNA knockdown)
# [11] = 2.8 µM, library screen: screen3, EWS-FLI1 expression: high (no doxycycline)
# [12] = 2.8 µM, library screen: screen3, EWS-FLI1 expression: low (doxycycline-induced shRNA knockdown)
# [13] = 8.3 µM, library screen: screen3, EWS-FLI1 expression: high (no doxycycline)
# [14] = 8.3 µM, library screen: screen3, EWS-FLI1 expression: low (doxycycline-induced shRNA knockdown)
# [15] = 25 µM, library screen: screen3, EWS-FLI1 expression: high (no doxycycline)
# [16] = 25 µM, library screen: screen3, EWS-FLI1 expression: low (doxycycline-induced shRNA knockdown)
# [17] = 0.25 µM, library screen: screen2, EWS-FLI1 expression: high (no doxycycline)
# [18] = 0.25 µM, library screen: screen2, EWS-FLI1 expression: low (doxycycline-induced shRNA knockdown)
# [19] = 2.5 µM, library screen: screen2, EWS-FLI1 expression: high (no doxycycline)
# [20] = 2.5 µM, library screen: screen2, EWS-FLI1 expression: low (doxycycline-induced shRNA knockdown)
smiles,measurement,setting,value
COc1cc2ccc(=O)oc2c(OC)c1OC,cell viability (log2),[1],0.24
same,cell viability (log2),[2],0.119
same,cell viability (log2),[3],0.156
same,cell viability (log2),[4],0.115
CC(C)/C(O)=C1/C(=O)O[C@@H](c2ccoc2)[C@]2(C)C(O)[C@@H](O)[C@@]34OC5(C)OC67CC(C)(C(O)[C@]6(O)[C@@H](O)[C@]3(O5)C12)[C@H](CC(=O)O)[C@]74C (stereo partly drawn),cell viability (log2),[1],0.0599
same,cell viability (log2),[2],0.0645
same,cell viability (log2),[3],0.0749
same,cell viability (log2),[4],0.047
COC(=O)C1=C(C)NC2=C(C(=O)CCC2)C1c1coc2ccccc2c1=O (stereo not drawn),cell viability (log2),[1],0.109
same,cell viability (log2),[2],0.0579
same,cell viability (log2),[3],0.125
same,cell viability (log2),[4],0.0379
CC(=O)O[C@@H]1CC2C(C)(C)[C@@H](O)CC[C@]2(C)C2CC[C@@]3(C)[C@H](c4ccoc4)OC(=O)[C@H]4O[C@]43[C@@]21C (stereo partly drawn),cell viability (log2),[1],0.0735
same,cell viability (log2),[2],0.138
same,cell viability (log2),[3],0.203
same,cell viability (log2),[4],0.158
CCOc1cc(/C=C2\SC(=S)N(CCS(=O)(=O)O)C2=O)ccc1O,cell viability (log2),[1],-0.00487
same,cell viability (log2),[2],0.0852
same,cell viability (log2),[3],0.0865
same,cell viability (log2),[4],0.0812
CN1CCN(c2nc3ccccn3c(=O)c2/C=C2\SC(=S)N(CCc3ccccc3)C2=O)CC1,cell viability (log2),[1],-0.00293
same,cell viability (log2),[2],0.00861
same,cell viability (log2),[3],0.0344
same,cell viability (log2),[4],0.124
C[C@H](CCC(=O)O)[C@H]1CC[C@H]2[C@@H]3CC[C@@H]4CCCC[C@]4(C)[C@H]3CC[C@]12C,cell viability (log2),[1],0.0641
same,cell viability (log2),[2],-0.0159
same,cell viability (log2),[3],0.109
same,cell viability (log2),[4],-0.0358
C/C=C(/C)C(=O)O[C@H]1[C@H](OC(C)=O)[C@]2(CO)[C@H](O)C[C@]3(C)C(=CC[C@@H]4[C@@]5(C)CC[C@H](O[C@@H]6O[C@H](C(=O)O)[C@@H](O[C@@H]7O[C@H](CO)[C@@H](O)[C@H](O)[C@H]7O)[C@H](O)[C@H]6O[C@@H]6O[C@H](CO)[C@@H](O)[C@H](O)[C@H]6O)[C@](C)(CO)[C@@H]5CC[C@]43C)[C@@H]2CC1(C)C.C/C=C(\C)C(=O)O[C@H]1[C@H](OC(C)=O)[C@@]2(CO)C(CC1(C)C)C1=CCC3[C@@]4(C)CC[C@H](O[C@@H]5O[C@H](C(=O)O)[C@@H](O[C@@H]6O[C@H](CO)[C@@H](O)[C@H](O)[C@H]6O)[C@H](O)[C@H]5O[C@@H]5O[C@H](CO)[C@@H](O)[C@H](O)[C@H]5O)[C@](C)(CO)C4CC[C@@]3(C)[C@]1(C)C[C@H]2O,cell viability (log2),[1],0.0112
same,cell viability (log2),[2],-0.0408
same,cell viability (log2),[3],0.0934
same,cell viability (log2),[4],0.0403
CCC1=C[C@@H]2CN(C1)Cc1c([nH]c3ccccc13)[C@@](C(=O)OC)(c1cc3c(cc1OC)N(C)[C@H]1[C@@](O)(C(=O)OC)[C@H](OC(C)=O)[C@]4(CC)C=CCN5CC[C@]31[C@@H]54)C2,cell viability (log2),[5],-4.31 (active)
same,cell viability (log2),[6],-1.05 (active)
same,cell viability (log2),[7],-3.96 (active)
same,cell viability (log2),[8],-1.11 (active)
same,cell viability (log2),[9],-4.31 (active)
same,cell viability (log2),[10],-0.811 (active)
same,cell viability (log2),[11],-4.31 (active)
same,cell viability (log2),[12],-0.798 (active)
same,cell viability (log2),[13],-3.91 (active)
same,cell viability (log2),[14],-0.769 (active)
same,cell viability (log2),[15],-3.44 (active)
same,cell viability (log2),[16],-0.836 (active)
CCC1(O)CC2CN(CCc3c([nH]c4ccccc34)[C@@](C(=O)OC)(c3cc4c(cc3OC)N(C)C3[C@]45CCN4CC=C[C@@](CC)([C@@H](OC(C)=O)[C@]3(O)C(=O)OC)[C@H]45)C2)C1 (stereo partly drawn),cell viability (log2),[17],-3.54 (active)
same,cell viability (log2),[18],-0.483 (active)
same,cell viability (log2),[19],-3.67 (active)
same,cell viability (log2),[20],-0.537 (active)
CC[C@]1(O)C[C@H]2CN(CCc3c([nH]c4ccccc34)[C@@](C(=O)OC)(c3cc4c(cc3OC)N(C=O)[C@H]3[C@@](O)(C(=O)OC)[C@H](OC(C)=O)[C@]5(CC)C=CCN6CC[C@]43[C@@H]65)C2)C1,cell viability (log2),[5],-3.56 (active)
same,cell viability (log2),[6],-0.748 (active)
same,cell viability (log2),[17],-2.87 (active)
same,cell viability (log2),[18],-0.436 (active)
same,cell viability (log2),[7],-3.82 (active)
same,cell viability (log2),[8],-0.668 (active)
same,cell viability (log2),[9],-3.92 (active)
same,cell viability (log2),[10],-0.728 (active)
same,cell viability (log2),[19],-2.88 (active)
same,cell viability (log2),[20],-0.517 (active)
same,cell viability (log2),[11],-3.8 (active)
same,cell viability (log2),[12],-0.704 (active)
same,cell viability (log2),[13],-3.93 (active)
same,cell viability (log2),[14],-0.847 (active)
same,cell viability (log2),[15],-3.66 (active)
same,cell viability (log2),[16],-0.84 (active)
C=CCN1C(=O)C(=C2C(=O)N(C)c3ccccc32)SC1=S,cell viability (log2),[1],0.145
same,cell viability (log2),[2],0.0841
same,cell viability (log2),[3],0.0806
same,cell viability (log2),[4],0.0634
CC1(C)C[C@H](O)[C@]23CC[C@@H](O)[C@@](C)(CC[C@@H]12)C3,cell viability (log2),[1],0.155
same,cell viability (log2),[2],0.054
same,cell viability (log2),[3],0.181
same,cell viability (log2),[4],0.0139
C=CCNc1nc2ccccn2c(=O)c1/C=C1\SC(=S)N(CCc2ccccc2)C1=O,cell viability (log2),[1],0.071
same,cell viability (log2),[2],0.0307
same,cell viability (log2),[3],0.121
same,cell viability (log2),[4],0.134
CCOC(=O)c1c[nH]c2c(Cl)c(Cl)ccc2c1=O,cell viability (log2),[1],0.0772
same,cell viability (log2),[2],0.122
same,cell viability (log2),[3],0.11
same,cell viability (log2),[4],0.176
O=C(O)c1ccc(O)c2c1C(=O)c1cc(O)cc(O)c1C2=O,cell viability (log2),[1],0.0473
same,cell viability (log2),[2],-0.0191
same,cell viability (log2),[3],0.0745
same,cell viability (log2),[4],0.0247
COc1cc(CN2CCN(Cc3cccnc3)CC2)cc(OC)c1OC,cell viability (log2),[1],0.0843
same,cell viability (log2),[2],0.0394
same,cell viability (log2),[3],0.126
same,cell viability (log2),[4],0.144
